Measured values from PubChem BioAssay (Tox21).
Where “and” joins values, the source holds several entries; their conditions need not be identical. Equal values may be shown once. A number with no mark means an inactive call. Results filed as inconclusive are left out. Where a call stands in place of a potency, no number is given. Calls of active or inactive are those of the source. Unless noted, calls follow the shape of the dose curve; as a rule, active = well fitted curve in the direction sought with a large enough effect in the repeat runs; inconclusive = weak or mixed curves; inactive = no such curve, though single readings can be large; an effect the other way counts as inactive or inconclusive.

Legend:
[1] = qHTS assay for small molecule agonists of the p53 signaling pathway (AID 651631; calls by dose curve; also: nearly all actives have a fitted effect of over 15% in size; also: potency is read from the fitted curve at half-maximal effect)
In short: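 Agonist mode screen using a stably integrated beta-lactamase gene under p53 response elements in HCT-116 cells. Compound exposure lasts 16 h at 37 °C; fluorescence intensity is measured following 2 h FRET substrate loading.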

[2] = qHTS assay for small molecules that induce genotoxicity in human embryonic kidney cells expressing luciferase-tagged ATAD5 (AID 651632); also: nearly all actives have a fitted effect of over 15% in size
In short: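 A rise in luciferase signal from ATAD5-tagged HEK293T cells marks genetic stress. Cells were exposed to compounds for 16 hr at 37C, 5% CO2, then luciferase was quantified after a 30 min room-temperature incubation with Amplite.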

[3] = qHTS assay for small molecule agonists of the p53 signaling pathway - cell viability (AID 651633; calls by dose curve;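 also: p53RE-bla HCT reporter cells with a stable beta-lactamase p53 reporter; nearly all actives have a fitted effect of over 30% in size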)
In short: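 p53RE-bla cells, seeded at 4,000 per well and rested 5 h at 37 C/5% CO2, received compounds in DMSO for 16 h at 37 C. CellTiter-Glo was then added, and luminescence was read after 30 min at room temperature to gauge cytotoxicity.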

[4] = qHTS assay for small molecules that induce genotoxicity in human embryonic kidney cells expressing luciferase-tagged ATAD5 - cell viability (AID 651634; calls by dose curve; also: nearly all actives have a fitted effect of over 25% in size)
In short: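 Cytotoxicity counter-readout: after 15.5 hr compound treatment at 37C, live-cell protease activity in ATAD5-luciferase HEK293T cells measured by CellTiter-Fluor fluorescence, 30 min development at 37C.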

[5] = qHTS assay for small molecule disruptors of the mitochondrial membrane potential - cell viability (AID 720634; calls by dose curve;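 also: human HepG2 liver cancer cells; nearly all actives have a fitted effect of over 20% in size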)
In short: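 Cytotoxicity was quantified from ATP content by CellTiter-Glo luminescence in the same wells as the MMP dye read-out. HepG2 (2,000 cells/well) were plated overnight and exposed to compounds for 1 hr at 37 C.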

[6] = qHTS assay for small molecule disruptors of the mitochondrial membrane potential (AID 720635); also: potency is read from the fitted curve at half-maximal effect
In short: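 HepG2 cells (2,000/well) attached overnight at 37C, then took compound for 1 hr at 37C, 5% CO2. Mito-MPS dye was added for 30 min; fluorescence was read at 490/535 nm (monomers) and 540/590 nm (aggregates).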

[7] = qHTS assay to test for compound auto fluorescence at 590 nm (red) in HepG2 cells (AID 720674)
In short: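 Rose Bengal sodium served as the red fluorophore standard. HepG2 monolayers (overnight attachment, MEM with 10% FBS) were exposed to test compounds for 1 hr at 37 C and read at Ex 540/Em 590 nm.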

[8] = qHTS assay to test for compound auto fluorescence at 535 nm (green) in HepG2 cells (AID 720675)
[9] = qHTS assay to test for compound auto fluorescence at 460 nm (blue) in HEK293 cells (AID 720678)
In short: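 Cells were seeded and left to adhere for 4-5 hr at 37C. Compounds were then pin-transferred. After an overnight incubation at 37C under 5% CO2, intrinsic fluorescence at 405/460 nm was measured and referenced to triamterene.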

[10] = qHTS assay to test for compound auto fluorescence at 590 nm (red) in HEK293 cells (AID 720679)
In short: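 Each well held 2,000 HEK293 cells in medium containing 10% dialyzed FBS. Following 4-5 hr attachment at 37C, 23 nL test compound or DMSO was added; plates sat overnight, and red fluorescence (540/590nm) was recorded.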

[11] = qHTS assay to test for compound auto fluorescence at 535 nm (green) in HEK293 cells (AID 720680)
[12] = qHTS assay to test for compound auto fluorescence at 460 nm (blue) in HEK293 cell free culture (AID 720681)
In short: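 Test compounds were pinned into cell-free culture medium (DMEM with 10% FBS) and fluorescence was read directly at Ex/Em 405/460 nm. Signals were expressed as fluorescence equivalents of triamterene, with DMSO vehicle as control.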

[13] = qHTS assay to test for compound auto fluorescence at 590 nm (red) in HEK293 cell free culture (AID 720683)
In short: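 Tox21 10K library compounds were pinned into cell-free DMEM with 10% FBS and fluorescence was read at excitation 540 nm. Activity is expressed as Rose Bengal sodium equivalency.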

[14] = qHTS assay to test for compound auto fluorescence at 590 nm (red) in HepG2 cell free culture (AID 720684)
In short: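 Readout: intrinsic compound fluorescence at 590 nm emission after 540 nm excitation, scaled to Rose Bengal sodium. Matrix was cell-free MEM with 10% FBS; DMSO vehicle wells served as control.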

[15] = qHTS assay to test for compound auto fluorescence at 460 nm (blue) in HepG2 cell free culture (AID 720685)
In short: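 Cell-free plates of MEM plus 10% FBS received 23 nL compound or DMSO vehicle; blue-channel (405/460 nm) intensity scored against triamterene as reference fluorophore.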

[16] = qHTS assay to test for compound auto fluorescence at 535 nm (green) in HepG2 cell free culture (AID 720686)
[17] = qHTS assay to test for compound auto fluorescence at 460 nm (blue) in HepG2 cells (AID 720687)
In short: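 Cells (2,000/well in MEM with 10% FBS) attached overnight at 37 C, then were exposed to compound or DMSO for 1 hr at 37 C, 5% CO2. Fluorescence read at Ex/Em 405/460 nm, expressed as triamterene-equivalent signal.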

[18] = qHTS assay to test for compound auto fluorescence at 535 nm (green) in HEK293 cell free culture (AID 720682)
In short: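 No cells present: wells hold DMEM supplemented with 10% FBS, into which compound or vehicle is pinned. Green emission is then recorded (485 nm excitation, 535 nm emission) and scaled to fluorescein.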

[19] = molecular target: Glucocorticoid receptor (Homo sapiens) (UniProt P04150); assay: qHTS assay to identify small molecule antagonists of the glucocorticoid receptor (GR) signaling pathway (AID 720692; active = well fitted inhibition curve with a large enough effect in the signal ratio in the repeat runs, not every such curve was filed as active; the % refers to the signal ratio)
In short: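 Inhibition of dexamethasone-driven (5 nM final) beta-lactamase expression was measured in GRE-reporter HeLa cells over 18 h at 37C. Fluorescence was read after 2 h with the B/G FRET substrate at room temperature.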

[20] = molecular target: Glucocorticoid receptor (Homo sapiens) (UniProt P04150); assay: qHTS assay to identify small molecule agonists of the glucocorticoid receptor (GR) signaling pathway (AID 720691; active = well fitted activation curve with a large enough effect in the signal ratio in the repeat runs, not every such curve was filed as active; the % refers to the signal ratio); settings: GR-bla HeLa, beta-lactamase reporter ratio, 18 h; activation: at 62.4 µM (top of the series) unless noted
In short: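 Agonist-mode qHTS in HeLa cells stably expressing a glucocorticoid-response-element beta-lactamase reporter. Fluorescence intensity read with FRET substrate (2 h, room temperature) after 18 h compound treatment at 37 C.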

Chain of Glucocorticoid receptor (Homo sapiens) (P04150 whole entry, looked up): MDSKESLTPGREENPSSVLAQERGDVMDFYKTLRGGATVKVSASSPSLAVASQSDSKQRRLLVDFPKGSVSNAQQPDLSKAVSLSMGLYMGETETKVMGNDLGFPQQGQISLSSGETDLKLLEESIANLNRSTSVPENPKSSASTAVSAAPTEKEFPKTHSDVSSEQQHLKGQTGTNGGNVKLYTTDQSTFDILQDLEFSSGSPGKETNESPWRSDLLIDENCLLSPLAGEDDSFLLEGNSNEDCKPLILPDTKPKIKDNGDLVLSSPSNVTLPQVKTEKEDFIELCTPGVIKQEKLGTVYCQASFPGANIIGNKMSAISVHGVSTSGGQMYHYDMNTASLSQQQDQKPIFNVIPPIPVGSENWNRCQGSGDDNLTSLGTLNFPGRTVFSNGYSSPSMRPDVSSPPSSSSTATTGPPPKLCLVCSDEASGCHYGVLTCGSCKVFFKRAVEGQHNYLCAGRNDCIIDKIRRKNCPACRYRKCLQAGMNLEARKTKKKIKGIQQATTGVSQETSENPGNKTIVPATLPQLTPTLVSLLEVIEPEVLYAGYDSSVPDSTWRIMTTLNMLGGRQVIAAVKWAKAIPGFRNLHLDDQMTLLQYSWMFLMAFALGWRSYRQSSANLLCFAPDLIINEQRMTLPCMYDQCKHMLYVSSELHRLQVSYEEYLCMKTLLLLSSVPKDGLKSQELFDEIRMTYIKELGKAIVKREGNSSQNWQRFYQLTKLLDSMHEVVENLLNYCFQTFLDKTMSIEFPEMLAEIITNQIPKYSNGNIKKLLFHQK

Compound | Potency [1] | Potency [2] | Potency [3] | Potency [4] | Potency [5] | Potency [6] | Potency [7] | Potency [8] | outcome [9] | Potency [10] | outcome [11] | outcome [12] | Potency [13] | Potency [14] | outcome [15] | Potency [16] | outcome [17] | outcome [18] | Potency [19] | Potency [20]
CCCCCCCCCCCC(=O)OC[C@@H](O)[C@H]1OC[C@H](OCCO)[C@H]1OCCO | inactive | inactive | inactive | inactive | inactive | inactive | inactive | inactive | inactive | inactive | inactive | inactive | inactive | inactive | inactive | inactive | inactive | – | – | –
N=c1ccn2c(n1)O[C@H]1[C@H](O)[C@@H](CO)O[C@H]12 | 1.5 µM (active) and 1.72 µM (active) | inactive | inactive | inactive | inactive | inactive | – | inactive | inactive | inactive | inactive | inactive | inactive | inactive | inactive | inactive | inactive | inactive | inactive | –
Nc1cc(C(=O)O)c(O)c(S(=O)(=O)O)c1 | inactive | inactive | inactive | inactive | inactive | inactive | – | inactive | inactive | inactive | inactive | inactive | inactive | inactive | inactive | inactive | – | inactive | inactive | inactive
COc1ccc(C(=O)N2CCN(CC(=O)N3CCOCC3)CC2)cc1 | inactive | inactive | inactive | inactive | inactive | inactive | – | inactive | inactive | inactive | inactive | inactive | inactive | inactive | inactive | inactive | – | inactive | – | –
CCOCC(O)COc1ccc(NC(=O)CC[S+](C)C)cc1 (configuration not stated) | inactive | inactive | inactive | inactive | inactive | – | inactive | inactive | inactive | inactive | inactive | inactive | inactive | inactive | inactive | inactive | inactive | inactive | inactive | inactive
CCCCC(CC)CN1C(=O)C2C3C=CC(C3)C2C1=O (configuration not stated) | inactive | inactive | inactive | inactive | inactive | 6.11 µM (active) | – | inactive | inactive | inactive | – | inactive | inactive | inactive | inactive | inactive | inactive | inactive | – | inactive
CCNc1cc(O)ccc1C | inactive | inactive | inactive | inactive | inactive | – | inactive | inactive | inactive | inactive | inactive | inactive | inactive | inactive | inactive | inactive | inactive | inactive | – | –
